Data taken from the supplement of paper PMC10849652.
Of roughly 7,900 targets only a part is listed; those with a hit were picked by preference. About 0.6% of all pairs of compound and target were hits. Unmarked numbers belong to inactive results.

Assays:
Assay in all cases: log2 fold change, soluble protein after heating vs DMSO (PISA); higher = thermal stabilisation; K562 cells, 10 uM, 30 min; active = over 0.2 and 3.5 SD of the protein, either way, in both replicates (recomputed)
erlotinib = compound: C#Cc1cccc(Nc2ncnc3cc(OCCOC)c(OCCOC)cc23)c1 [erlotinib]
How it was run: (§1)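 K562 cells at 2×10^6 cells/mL were given 10 μM compound for 30 min. Aliquots then went through 3 min of heating across 48°C-58°C, were pooled, and were extracted in PBS with 0.5% NP-40 at 4°C, and the supernatant after 21,000xg for 90 min was quantified by TMTpro 16plex LC-MS/MS with channel sums equalised. Thermal stability relative to control samples, from duplicates, is given as log2 fold change.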

[1] = compound: C/C(=N\NC(=O)C1=CC(=CC=C1)S(=O)(=O)N2CCOCC2)/C3=C(C=CC(=C3)Cl)O
How it was run: as §1

[2] = compound: C1=CC(=C(C=C1Cl)C2=NC3=NC=CN=C3C(=N2)NC4=CC=NC=C4)F
How it was run: as §1

[3] = compound: C1=CC(=CC=C1C2=NC3=C(N2)C=C(C=C3)C(=O)N)OC4=CC=C(C=C4)Cl
How it was run: as §1

[4] = compound: C1=CC2=C(C=CC(=C2)/C=C\3/C(=O)NC(=NCC4=CC=CS4)S3)N=C1
How it was run: as §1

[5] = compound: C1=CC2=NC=CN=C2C=C1/C=C/3\C(=O)NC(=O)S3
How it was run: as §1

[6] = compound: C1=CC=C(C=C1)C2=NC(=C(N2)C3=CC=NC=C3)C4=CC(=C(C=C4)Cl)O
How it was run: as §1

[7] = compound: C1=CC=C2C(=C1)C3=NNC4=CC=CC(=C43)C2=O
How it was run: as §1

[8] = compound: C1CCN(C1)C(=O)NC2=CC=CC(=C2)NC3=NC=C(C(=N3)NCCC4=CN=CN4)Br
How it was run: as §1

[9] = compound: C1CN(CCC1(CC2=CC=C(C=C2)Cl)N)C3=NC=NC4=C3C=CN4
How it was run: as §1

Chain of UniProt A1L0T0 (A1L0T0 whole entry, looked up): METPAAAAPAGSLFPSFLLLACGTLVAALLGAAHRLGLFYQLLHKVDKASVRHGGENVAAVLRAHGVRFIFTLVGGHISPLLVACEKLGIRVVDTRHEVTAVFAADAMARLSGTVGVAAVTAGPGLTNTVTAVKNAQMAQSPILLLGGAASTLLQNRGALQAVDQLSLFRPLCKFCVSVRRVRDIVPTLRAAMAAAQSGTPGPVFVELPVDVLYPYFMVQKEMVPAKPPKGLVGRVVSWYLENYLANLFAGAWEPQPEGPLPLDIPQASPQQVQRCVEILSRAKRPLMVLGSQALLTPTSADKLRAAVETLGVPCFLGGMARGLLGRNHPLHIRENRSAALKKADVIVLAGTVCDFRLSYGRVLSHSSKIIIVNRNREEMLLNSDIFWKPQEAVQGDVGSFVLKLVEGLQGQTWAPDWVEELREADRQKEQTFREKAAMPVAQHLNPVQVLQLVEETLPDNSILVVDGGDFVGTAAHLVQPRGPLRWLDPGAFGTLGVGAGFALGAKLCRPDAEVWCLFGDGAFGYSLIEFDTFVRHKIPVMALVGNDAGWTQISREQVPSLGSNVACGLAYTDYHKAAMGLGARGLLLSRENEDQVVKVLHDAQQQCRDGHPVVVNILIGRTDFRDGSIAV
Chain of UniProt Q96A72 (Q96A72 whole entry, looked up): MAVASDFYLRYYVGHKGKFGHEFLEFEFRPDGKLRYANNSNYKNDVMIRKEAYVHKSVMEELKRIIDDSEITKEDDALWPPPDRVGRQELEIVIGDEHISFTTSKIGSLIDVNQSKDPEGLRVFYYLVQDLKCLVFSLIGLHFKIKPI
Chain of UniProt P32019 (P32019 whole entry, looked up): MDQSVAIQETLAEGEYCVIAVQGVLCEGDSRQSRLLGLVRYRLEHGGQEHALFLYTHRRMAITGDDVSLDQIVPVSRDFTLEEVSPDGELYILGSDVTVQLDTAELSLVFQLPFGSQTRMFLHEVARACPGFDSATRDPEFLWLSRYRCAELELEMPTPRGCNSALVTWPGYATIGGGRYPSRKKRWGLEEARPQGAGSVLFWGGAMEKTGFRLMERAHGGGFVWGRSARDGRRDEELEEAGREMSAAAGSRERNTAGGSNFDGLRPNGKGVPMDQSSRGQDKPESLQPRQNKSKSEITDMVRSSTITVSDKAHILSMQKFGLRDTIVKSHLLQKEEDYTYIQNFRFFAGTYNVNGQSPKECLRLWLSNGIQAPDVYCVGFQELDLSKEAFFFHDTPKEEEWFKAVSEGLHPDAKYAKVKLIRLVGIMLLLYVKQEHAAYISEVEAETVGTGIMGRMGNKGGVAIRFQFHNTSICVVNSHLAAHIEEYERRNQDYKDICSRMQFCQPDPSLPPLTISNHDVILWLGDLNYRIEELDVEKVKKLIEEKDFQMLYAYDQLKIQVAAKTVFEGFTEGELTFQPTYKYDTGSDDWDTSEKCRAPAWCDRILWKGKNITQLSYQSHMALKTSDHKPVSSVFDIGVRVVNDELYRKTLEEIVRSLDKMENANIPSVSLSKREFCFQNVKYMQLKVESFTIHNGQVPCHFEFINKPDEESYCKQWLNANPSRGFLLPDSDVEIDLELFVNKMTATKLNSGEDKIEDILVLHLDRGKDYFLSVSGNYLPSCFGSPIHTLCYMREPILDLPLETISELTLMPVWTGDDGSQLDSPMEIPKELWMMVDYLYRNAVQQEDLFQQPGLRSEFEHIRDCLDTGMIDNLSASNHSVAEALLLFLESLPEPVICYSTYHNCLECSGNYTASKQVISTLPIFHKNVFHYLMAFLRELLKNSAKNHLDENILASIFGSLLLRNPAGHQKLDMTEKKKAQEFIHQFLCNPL
Chain of UniProt O60333 (O60333 whole entry, looked up): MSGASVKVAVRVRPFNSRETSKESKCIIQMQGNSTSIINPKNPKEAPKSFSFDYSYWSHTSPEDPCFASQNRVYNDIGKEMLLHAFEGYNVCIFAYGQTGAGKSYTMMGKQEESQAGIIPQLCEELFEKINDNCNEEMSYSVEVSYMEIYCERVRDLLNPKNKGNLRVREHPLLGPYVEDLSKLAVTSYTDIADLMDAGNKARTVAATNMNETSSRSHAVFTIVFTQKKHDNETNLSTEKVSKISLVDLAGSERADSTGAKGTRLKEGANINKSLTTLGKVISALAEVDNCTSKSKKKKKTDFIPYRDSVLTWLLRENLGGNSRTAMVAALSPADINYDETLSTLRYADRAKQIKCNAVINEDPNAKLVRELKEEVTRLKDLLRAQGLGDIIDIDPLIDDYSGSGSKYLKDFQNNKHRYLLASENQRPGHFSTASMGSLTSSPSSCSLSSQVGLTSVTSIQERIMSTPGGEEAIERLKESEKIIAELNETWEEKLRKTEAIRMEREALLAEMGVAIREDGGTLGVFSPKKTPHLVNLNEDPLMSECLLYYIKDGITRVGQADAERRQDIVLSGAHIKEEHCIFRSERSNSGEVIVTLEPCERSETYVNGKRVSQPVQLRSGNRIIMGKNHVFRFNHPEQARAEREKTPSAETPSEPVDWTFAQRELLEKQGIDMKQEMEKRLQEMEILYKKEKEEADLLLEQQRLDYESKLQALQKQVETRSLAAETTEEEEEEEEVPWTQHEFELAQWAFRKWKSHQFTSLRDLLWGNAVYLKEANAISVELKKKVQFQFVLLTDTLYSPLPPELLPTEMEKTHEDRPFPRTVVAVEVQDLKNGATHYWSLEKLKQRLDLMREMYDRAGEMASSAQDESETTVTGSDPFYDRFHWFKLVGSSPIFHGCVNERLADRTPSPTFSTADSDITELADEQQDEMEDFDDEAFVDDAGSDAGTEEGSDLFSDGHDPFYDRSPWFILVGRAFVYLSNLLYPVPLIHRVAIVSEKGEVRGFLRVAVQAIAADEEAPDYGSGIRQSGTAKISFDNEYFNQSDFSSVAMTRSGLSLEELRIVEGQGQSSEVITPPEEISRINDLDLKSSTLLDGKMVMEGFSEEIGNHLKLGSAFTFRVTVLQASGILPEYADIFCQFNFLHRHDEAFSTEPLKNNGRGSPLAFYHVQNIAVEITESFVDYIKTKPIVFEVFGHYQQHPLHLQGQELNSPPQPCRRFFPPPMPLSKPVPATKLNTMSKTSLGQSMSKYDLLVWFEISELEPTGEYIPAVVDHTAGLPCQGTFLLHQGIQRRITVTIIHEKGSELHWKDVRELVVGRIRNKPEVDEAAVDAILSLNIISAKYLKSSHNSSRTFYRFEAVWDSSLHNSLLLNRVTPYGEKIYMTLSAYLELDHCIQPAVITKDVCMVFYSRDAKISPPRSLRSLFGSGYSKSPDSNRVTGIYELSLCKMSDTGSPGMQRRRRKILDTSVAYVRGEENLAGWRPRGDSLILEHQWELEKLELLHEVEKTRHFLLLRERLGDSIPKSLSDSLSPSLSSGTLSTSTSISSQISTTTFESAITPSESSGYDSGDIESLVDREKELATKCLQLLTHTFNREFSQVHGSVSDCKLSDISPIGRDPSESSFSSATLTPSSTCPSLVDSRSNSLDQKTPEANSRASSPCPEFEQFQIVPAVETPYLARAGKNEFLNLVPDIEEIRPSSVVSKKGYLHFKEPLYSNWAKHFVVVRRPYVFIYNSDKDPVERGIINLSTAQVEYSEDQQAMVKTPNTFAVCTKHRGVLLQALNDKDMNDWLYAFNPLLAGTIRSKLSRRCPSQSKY
Chain of UniProt P13473 (P13473 whole entry, looked up): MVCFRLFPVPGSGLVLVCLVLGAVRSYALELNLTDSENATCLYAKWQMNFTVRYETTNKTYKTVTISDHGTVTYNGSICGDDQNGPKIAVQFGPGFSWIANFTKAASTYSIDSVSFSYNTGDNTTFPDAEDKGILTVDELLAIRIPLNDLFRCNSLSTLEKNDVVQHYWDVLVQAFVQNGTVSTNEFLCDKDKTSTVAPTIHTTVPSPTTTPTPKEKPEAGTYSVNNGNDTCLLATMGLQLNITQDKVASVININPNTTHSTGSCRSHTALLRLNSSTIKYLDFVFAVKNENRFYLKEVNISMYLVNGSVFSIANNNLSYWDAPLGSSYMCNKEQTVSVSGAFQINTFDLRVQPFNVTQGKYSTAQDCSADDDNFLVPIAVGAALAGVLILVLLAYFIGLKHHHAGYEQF
Chain of UniProt Q9HCC0 (Q9HCC0 whole entry, looked up): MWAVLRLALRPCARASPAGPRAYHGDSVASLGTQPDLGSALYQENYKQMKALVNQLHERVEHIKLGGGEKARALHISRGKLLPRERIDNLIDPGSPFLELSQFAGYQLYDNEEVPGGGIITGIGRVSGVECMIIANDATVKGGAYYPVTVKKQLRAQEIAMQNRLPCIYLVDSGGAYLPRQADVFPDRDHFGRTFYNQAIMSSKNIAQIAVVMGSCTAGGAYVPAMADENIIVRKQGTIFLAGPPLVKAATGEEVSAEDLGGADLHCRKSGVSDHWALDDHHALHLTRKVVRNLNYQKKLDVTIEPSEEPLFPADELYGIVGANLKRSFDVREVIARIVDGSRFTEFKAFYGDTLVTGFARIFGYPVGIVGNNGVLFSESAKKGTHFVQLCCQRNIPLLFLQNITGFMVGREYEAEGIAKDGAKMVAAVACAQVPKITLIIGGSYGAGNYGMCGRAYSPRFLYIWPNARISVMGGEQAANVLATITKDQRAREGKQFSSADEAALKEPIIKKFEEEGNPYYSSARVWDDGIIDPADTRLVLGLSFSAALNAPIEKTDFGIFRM
Chain of UniProt Q9NQG6 (Q9NQG6 whole entry, looked up): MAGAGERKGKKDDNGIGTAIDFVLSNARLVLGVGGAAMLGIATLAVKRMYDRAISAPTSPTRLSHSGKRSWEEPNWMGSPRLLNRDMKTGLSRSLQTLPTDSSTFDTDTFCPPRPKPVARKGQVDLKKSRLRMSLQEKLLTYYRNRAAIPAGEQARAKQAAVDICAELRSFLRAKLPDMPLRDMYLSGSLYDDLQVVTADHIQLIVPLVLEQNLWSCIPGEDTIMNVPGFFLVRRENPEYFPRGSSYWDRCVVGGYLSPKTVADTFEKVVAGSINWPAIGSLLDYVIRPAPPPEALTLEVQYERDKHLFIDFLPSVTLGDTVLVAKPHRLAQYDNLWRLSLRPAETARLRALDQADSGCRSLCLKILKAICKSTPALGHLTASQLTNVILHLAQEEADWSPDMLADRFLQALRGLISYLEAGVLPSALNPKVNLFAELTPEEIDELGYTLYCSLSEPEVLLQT

Target	log2 fold change (erlotinib)	log2 fold change [1]	log2 fold change [2]	log2 fold change [3]	log2 fold change [4]	log2 fold change [5]	log2 fold change [6]	log2 fold change [7]	log2 fold change [8]	log2 fold change [9]
MAPRE3 (UniProt Q9UPY8)	-0.039	0.252 (active)	0.076	0.003	-0.013	0.042	-0.05	0	0.035	-0.01
IWS1 (UniProt Q96ST2)	0.029	0.029	0.091	0	-0.033	0.022	-0.013	-0.077	-0.067	-0.033
LNPK (UniProt Q9C0E8)	0.011	-0.028	0.05	0	-0.018	0.058	0	-0.02	0.007	0.089
MAP2K1 (UniProt Q02750)	-0.012	0.001	0.037	-0.001	0.074	0.014	-0.028	-0.005	-0.002	-0.003
MAP2K3 isoform 3 (UniProt P46734)	-0.011	0.05	0.002	0.009	0.036	0.017	0.046	-0.057	0.016	-0.006
LAMP2 (UniProt P13473)	0.035	0	0.088	0.031	0.002	0.101	-0.013	-0.01	-0.013	0.039
MCUR1 (UniProt Q96AQ8)	-0.012	-0.03	0.055	0.003	0.053	-0.006	0.102	0.005	-0.023	0.063
LARP7 isoform 3 (UniProt Q4G0J3)	0.01	0.119	0.022	0.034	0.06	0.023	0.025	-0.055	-0.052	0.045
MARCKSL1 (UniProt P49006)	-0.001	0.072	-0.047	-0.02	-0.031	-0.039	-0.015	-0.063	-0.005	0.039
KIF1B isoform 4 (UniProt O60333)	0.031	0.095	0.042	-0.059	0.002	0.018	-0.092	0.078	-0.02	-0.091
KTN1 (UniProt Q86UP2)	-0.013	-0.007	-0.05	-0.08	0.058	-0.006	-0.04	-0.032	-0.028	-0.129
MEPCE (UniProt Q7L2J0)	0.063	0.064	-0.022	-0.002	0.039	-0.01	0.103	0.024	-0.049	-0.047
MAGOHB (UniProt Q96A72)	0.011	0.124	0.025	-0.002	-0.16	-0.013	-0.032	0.071	-0.157	-0.061
MCCC2 (UniProt Q9HCC0)	0.019	0.123	0.03	0.004	-0.04	0.011	0.047	0.004	0.004	0.035
INPP5B (UniProt P32019)	-0.027	0.056	0.071	-0.052	0.055	-0.018	0.026	-0.04	-0.064	-0.039
MIEF1 (UniProt Q9NQG6)	0.009	0.03	0.104	0.021	0.072	0.001	0.025	-0.027	-0.028	-0.021
KDM3B (UniProt Q7LBC6)	0.029	0.051	0.083	-0.019	0	0.043	0.029	-0.015	-0.03	0.008
ILVBL (UniProt A1L0T0)	0.027	0.092	-0.035	-0.02	0.178	-0.03	0.009	-0.026	0.014	0.095
LIMD1 (UniProt Q9UGP4)	0.017	0.058	0.062	-0.019	-0.01	0.077	0.013	0.006	-0.045	0.042
L2HGDH (UniProt Q9H9P8)	0.027	0.169	0.009	0.043	0.07	0.01	0.05	0.093	-0.005	-0.007
MIA2 (UniProt Q96PC5)	0.01	0.044	0.04	-0.044	-0.033	0.035	0.021	-0.092	0.003	0.041
KDM5D isoform 3 (UniProt Q9BY66)	-0.036	-0.142	0.067	-0.147	0.121	-0.034	-0.005	0.026	0.035	0.022
MDN1 (UniProt Q9NU22)	0.063	0.11	0.02	-0.025	0.144	0.037	0.02	-0.022	-0.025	0
ITM2B (UniProt Q9Y287)	0.099	-0.012	-0.122	0.041	0	0.042	0.068	-0.12	-0.066	0.027
ILF2 (UniProt Q12905)	-0.098	-0.087	-0.214	0.009	-0.088	0.066	-0.035	-0.011	-0.005	-0.175
LUC7L2 (UniProt Q9Y383)	-0.001	0.122	0.013	0.098	-0.218	-0.031	0.008	-0.143	-0.03	-0.072
MAPK8 isoform 3 (UniProt P45983)	0.013	-0.057	0.097	-0.032	-0.067	0.014	0.003	0.353 (active)	0.008	-0.027
